Literature values in PubChem BioAssay AID977611.
The campaign covered roughly 3,900 compounds. About 3,900 (100%) were called active. The limit is not given here; nearly all actives have Kd up to about 4200 µM. So high a share suggests a set chosen from earlier hits. Some of the results follow. *1 amine or outer side, *2 acyl side, *3 side chain or, on linkers, in order; H or OH if unused. Where a SMILES comes first, the peptide text is derived from it. Bridges are numbered along the chain shown (N, C = ends). Side-chain parts run from the residue outwards. [ ]: non-standard residue; d: D form. X1 = CC(C)C[C@@H](C(=O)[*:2])N(C[C@H](Cc1ccccc1)N[*:3])[*:1]; Orn(CH(NH2)2) = NC(N)NCCC[C@H](N)C(=O)O; S5 = C=CCCC[C@](C)(N)C(=O)O

Assay: PubChem AID 977611
Settings: PDB protein-ligand complexes, literature Kd

For `C[C@@H](C(=O)O)c1n[nH]c2nc(N)[nH]c(=O)c2c1=O`, the Kd (protein: Dihydropteroate Synthase, PDB entry 4daf) is given as 76 nM (active).

In the case of `Nc1nc2[nH]nc(CCC(=O)O)c(=O)c2c(=O)[nH]1`, the Kd (protein: Dihydropteroate Synthase, PDB entry 4db7) is listed as 273 nM (active).

For `COc1ccccc1[C@@H](Br)[C@H](NC(=O)c1ccc([N+](=O)[O-])cc1)C(=O)N1CCCCC1`, the Kd (protein: Capsid protein, PDB entry 4g93) is listed as 300000 nM (active).

For `Nc1ncnc2c1ncn2[C@@H]1O[C@H](COP(O)O)[C@@H](O)[C@H]1O`, the Kd (PDB entry 4qsk) is listed as 8000 nM (active).

In the case of `C[C@@H](Oc1ccc(Oc2ncc(C(F)(F)F)cc2Cl)cc1)C(=O)O`, the Kd (protein: carboxyltransferase subunit of ACC (AccD6), PDB entry 4g2r) is given as 35800 nM (active).

For `OC(Cc1cccc(-c2cccc3c2oc2ccccc23)c1)([P+](O)(O)O)[P+](O)(O)O`, the Kd (protein: Diterpene synthase Rv3378c, PDB entry 3wqm) is given as 560 nM (active).

For `CN1CCN(c2cccc(CN)c2)CC1`, the Kd (protein: CATIONIC TRYPSIN, PDB entry 4abg) is given as 271000 nM (active).

For `CC(C)C[C@@H]1NC(=O)[C@H](C)NC(=O)[C@@H]2CSSC[C@H](NC(=O)CN)C(=O)N[C@@H](CSSC[C@@H](C(=O)O)NC(=O)[C@H](Cc3ccc(O)cc3)NC(=O)[C@H](CCCCN)NC(=O)[C@@H]3CCCN3C(=O)[C@H](CC(N)=O)NC(=O)[C@H](CC(N)=O)NC1=O)C(=O)N[C@@H](CO)C(=O)N[C@@H](CC(C)C)C(=O)N1CCC[C@H]1C(=O)N1CCC[C@H]1C(=O)N2` (H-GCCSLPPCALNNPKYC-OH; disulfide 2-8, 3-16), the Kd (protein: nicotinic acetylcholine receptor homolog AChBP(?7-nAChR), PDB entry 2br8) is listed as 32.6 nM (active).

In the case of `Cc1ccc(C(=O)Nc2ccc(S(O)(O)O)c3cc(S(O)(O)O)cc(S(O)(O)O)c23)cc1N`, the Kd (protein: Nucleocapsid protein, PDB entry 4j4v) is listed as 440 nM (active).

For `NCCc1c[nH]c2ccccc12`, the Kd (protein: Biogenic amine-binding protein, PDB entry 4ge1) is given as 370 nM (active).

For `Cc1[nH]c2ccccc2c1CC(=O)N[C@@H](Cc1ccccc1)C(=O)N(C)c1ccccc1`, the Kd (protein: CAPSID PROTEIN P24 CA Hexamer, PDB entry 4qnb) is listed as 260 nM (active) and the Kd (protein: Capsid protein p24, PDB entry 4u0e) is listed as 120 nM (active).

For `CC(C)C[C@H](NC(=O)[C@@H](NC(=O)[C@@H]1CCCN1)C(C)C)C(=O)N[C@@H](Cc1ccccc1)C(=O)N1CCC[C@H]1C(=O)NCC(=O)N[C@@H](CCC(N)=O)C(=O)N1CCC[C@H]1C(=O)N[C@@H](Cc1ccccc1)C(=O)NCC(=O)N[C@@H](CCC(N)=O)C(=O)N1CCC[C@H]1C(=O)N1CCC[C@H]1C(=O)O` (H-PVLFPGQPFGQPP-OH), the Kd (protein: CAPSID PROTEIN P24 CA Hexamer, PDB entry 4wym) is given as 99800 nM (active).

In the case of `CC(C)C[C@H](NC[C@H](Cc1ccccc1)NC(=O)[C@H](CC(N)=O)NC(=O)CNC(=O)[C@@H]1CCCN1C(=O)[C@@H](N)CCCNC(N)N)C(=O)N[C@@H](CCC(N)=O)C(=O)N[C@@H](CO)C(=O)N[C@@H](CCCNC(N)N)C(=O)N1CCC[C@H]1C(N)=O` (H-[X1]([Asn-Gly-Pro-Orn(CH(NH2)2)])QS[Orn(CH(NH2)2)]P-NH2), the Kd (protein: PR(HIV-1 protease) with the V82A mutation (PRV82A), PDB entry 2aof) is listed as 28200 nM (active) and the Kd (protein: wild-type PR(HIV-1 protease), PDB entry 2aoi) is listed as 96700 nM (active).

In the case of H-PVLFPGQPFGQPPA-OH, the Kd (protein: Capsid protein p24, PDB entry 4u0a) is listed as 50000 nM (active).

In the case of H-PVLFPGAPFGQPPA-OH, the Kd (protein: Capsid protein p24, PDB entry 4u0b) is listed as 50000 nM (active).

In the case of `COC(=O)C[C@@H]1N=C(c2ccc(Cl)cc2)c2c(sc(C)c2C)-n2c(C)nnc21`, the Kd (protein: Bromodomain-containing protein 4, PDB entry 4f3i) is given as 36.1 nM (active).

For `NC1NC(=O)c2ncn([C@@H]3O[C@H](CO[P+](O)(O)O[C@H]4[C@@H](O)[C@H](n5cnc6c5NC(N)NC6=O)O[C@@H]4COP(O)O)[C@@H](OP(O)O)[C@H]3O)c2N1` (stereo not given in full), the Kd (protein: Simian 11 rotavirus (serotype 3 / strain SA11-Ramig), PDB entry 4g0a) is listed as 25.3 nM (active).

For `C[C@H]1OC(c2cccc(O)c2O)=N[C@@H]1C(=O)N(CCCNC(=O)c1cccc(O)c1O)CCCNC(=O)c1cccc(O)c1O`, the Kd (protein: Neutrophil gelatinase-associated lipocalin, PDB entry 4k19) is listed as 4.4 nM (active).

For H-TFKKTN-OH, the Kd (protein: Coatomer subunit beta', PDB entry 4j86) is given as 171000 nM (active).

In the case of H-ITFEDLLDYYGP-OH, the Kd (protein: HIV-1 Capsid Protein(L211S), PDB entry 3ds4) is listed as 64500 nM (active), the Kd (protein: HIV-1 Capsid Protein(N183A), PDB entry 3ds0) is listed as 14900 nM (active) and the Kd (protein: HIV-1 Capsid Protein(Y169A), PDB entry 3ds3) is listed as 6000 nM (active).

In the case of H-EDMFAKLKDKFFNEINK-OH, the Kd (PDB entry 2nm1) is given as 34 nM (active).

For `CC(C)C[C@H](NC(=O)[C@@H](NC(=O)[C@H](CCC(=O)O)NC(=O)[C@@H](N)Cc1ccc(O)cc1)[C@@H](C)O)C(=O)N[C@@H](CO[P+](O)(O)O)C(=O)N[C@@H](CC(=O)O)C(=O)N[C@@H](CO[P+](O)(O)O)C(=O)N[C@@H](CCC(=O)O)C(=O)O`, the Kd (protein: Msx2-interacting protein, PDB entry 2rt5) is listed as 190 nM (active).

In the case of `CC[C@H](C)[C@H](N)C(=O)N[C@H](C(=O)N[C@@H](Cc1ccccc1)C(=O)N[C@@H](CCC(=O)O)C(=O)N[C@@H](CC(=O)O)C(=O)N[C@@H](CC(C)C)C(=O)N[C@@H](CC(C)C)C(=O)N[C@@H](CC(=O)O)C(=O)N[C@@H](Cc1ccc(O)cc1)C(=O)N[C@@H](Cc1ccc(O)cc1)C(=O)NCC=O)[C@@H](C)O` (H-ITFEDLLDYYG-aldehyde), the Kd (protein: HIV-1 Capsid Protein(E187A), PDB entry 3ds1) is given as 2000 nM (active).

For H-ITYDKGIQTDQ-OH, the Kd (protein: Dynein light chain 1, cytoplasmic, PDB entry 4ht6) is given as 620 nM (active).

In the case of `CC(C)C[C@H](NC(=O)[C@H](CCCCN)NC(=O)[C@H](CC(C)C)NC(=O)[C@@H](NC(=O)[C@H](CC(N)=O)NC(=O)[C@H](CCC(N)=O)NC(=O)[C@H](CCCCN)NC(=O)[C@@H](NC(=O)[C@H](Cc1ccc(O)cc1)NC(=O)[C@H](CCCCN)NC(=O)[C@@H]1CCCN1)C(C)C)[C@@H](C)O)C(=O)N[C@@H](C)C(=O)N[C@H](C(=O)O)[C@@H](C)O`, the Kd (protein: SEC3 wt, PDB entry 1jwm) is listed as 270000 nM (active).

For `CC[C@H](C)[C@H](N)C(=O)N[C@H](C(=O)N[C@@H](Cc1ccccc1)C(=O)N[C@@]1(C)CCC/C=C\CCC[C@@](C)(C(=O)N[C@@H](Cc2ccc(O)cc2)C(=O)N[C@@H](Cc2ccc(O)cc2)C(=O)NCC(=O)N[C@@H](CCCCN)C(=O)N[C@@H](CCCCN)C(=O)N[C@@H](CCCCN)C(=O)O)NC(=O)[C@H](CC(C)C)NC(=O)[C@H](CC(C)C)NC(=O)[C@H](CC(=O)O)NC1=O)[C@@H](C)O` (H-ITF[S5]DLL[S5]YYGKKK-OH; staple (Z) 4-8), the Kd (protein: Capsid protein p24(W184A, M185A), PDB entry 2l6e) is listed as 1000 nM (active).
